What was measured:
[1] = target: T1, Aspartate--tRNA(Asp/Asn) ligase (Mycobacterium tuberculosis (strain ATCC 25618 / H37Rv)) (UniProt P9WFW3); experiment: Assay for Asp RNA synthetase-1 from Mycobacterium tuberculosis; assay type: functional; parameters: scale not given: direction of the effect not stated beside the values; details: 30 µM; also: in the data most compounds retested in dose-response had high values
T1 sequence (whole entry): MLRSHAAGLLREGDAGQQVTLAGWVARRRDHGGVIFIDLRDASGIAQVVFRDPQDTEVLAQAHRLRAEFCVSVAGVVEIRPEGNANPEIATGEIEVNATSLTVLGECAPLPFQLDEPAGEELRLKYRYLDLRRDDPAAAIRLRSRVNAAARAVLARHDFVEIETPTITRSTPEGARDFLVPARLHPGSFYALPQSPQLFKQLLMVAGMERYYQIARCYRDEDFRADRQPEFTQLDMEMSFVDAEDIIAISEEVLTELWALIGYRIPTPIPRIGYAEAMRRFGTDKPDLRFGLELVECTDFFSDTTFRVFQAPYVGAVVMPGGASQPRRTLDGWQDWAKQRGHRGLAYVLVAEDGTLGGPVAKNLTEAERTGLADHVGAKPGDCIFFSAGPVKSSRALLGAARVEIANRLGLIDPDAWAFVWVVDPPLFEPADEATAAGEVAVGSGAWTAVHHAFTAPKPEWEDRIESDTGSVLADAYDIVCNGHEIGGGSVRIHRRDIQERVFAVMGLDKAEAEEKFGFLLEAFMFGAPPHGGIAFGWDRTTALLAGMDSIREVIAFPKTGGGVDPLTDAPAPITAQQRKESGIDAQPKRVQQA

[2] = target: Shiga toxin 2 (Escherichia coli O157:H7) (UniProt P09385+P09386); experiment: E. coli 0.157:H7 Shiga Toxin SOP - stx2 screening assay; assay type: functional; parameters: scale not given: direction of the effect not stated beside the values; details: 30 µM

SMILES | Percent Effect [1] [%] | Percent Effect [2] [%]
O=C(CCCNC(=O)C1CC1)Nc1cnn(-c2ccccc2Cl)c1 | -4.78 | -29.3
Cc1nnn2c1COCC(CNC(=O)c1ccc3[nH]ccc3c1)C2 (centres undefined) | 0.238 | -35.3
CC(C)(C)c1cnc(CN2CCC[C@H]2CO)o1 | -4.22 | -5.47
CN(Cc1cn2ccccc2n1)C1CCCN(c2cccnn2)C1 (centres undefined) | 3.45 | -72.8
Cc1cc(C(=O)NCc2ccc(N3CCCC(C(N)=O)C3)cc2)no1 (centres undefined) | -6.8 | -3.03
CC(NC(=O)NCc1cc[nH]n1)c1ccc2c(c1)CCC(=O)N2 (centres undefined) | -1.15 | -11.9
Cc1cnn(CC(C)NCc2nc(-c3cccnc3)no2)c1 (centres undefined) | 1 | -15.5
Cc1cc(C)n(CC2CCCN2CCCS(N)(=O)=O)n1 (centres undefined) | -0.589 | -25.1
Cc1noc(C2CCN(C(=O)c3ccc(NC4CC4)nc3)CC2)n1 | 1.21 | -7.73
c1cnc(N2CCC3(COCc4cnc(-c5cccnc5)nc43)C2)nc1 (centres undefined) | 2.15 | -3.56
CC(C)Nc1nc2c(cc1C(=O)NCC1CC1)CCNCC2 | 0.611 | 2.86
COC(=O)COc1nc(CC(C)C)c2c(c1C#N)CCCC2 | -0.893 | -1.99
COCCN1C[C@@H]2CN(C(=O)[C@H]3CCCO3)C[C@@H]2C1=O | -1.41 | -16.3
CC(NC(=O)NCCCn1cncn1)c1ccccc1Cl (centres undefined) | 9.3 | -26.7
Cc1ncccc1OC1(C(=O)NCCCN2CCOCC2)CCNCC1 | 1.19 | -8.28
Cn1cccc1CN1CCC2(CCCN(C(=O)c3cnccn3)C2)C1 (centres undefined) | 11.1 | -9.19
CC(C)Cc1nc(OCC(N)=O)c(C#N)c2c1CCC2 | 2.64 | -13.7

From ChEMBL document CHEMBL3988442, “University of Dundee, Small-Polar-MMV Screening Library” (2021)
